An excerpt weighted towards active compounds, which were near 1.6% of everything screened.
HTR5A inv ctr – HTR5A inverse agonism, opioid heterodimer counter-screen; P47898; HTR5A cell line, luminescence; inhibition, % at 9.3 µM; 340,000 compounds, 0.083% hits; AID 504634; in the data active means inhibition mostly above about 23%, no sharp cut-off; inactive means mostly below about 18%
OPRM1-OPRD1 ag – agonists of human mu-delta opioid receptor heterodimerization; P35372+P41143; cells, OPRM1-OPRD1 heterodimerization, luminescence; activation, % at 9.3 µM; 340,000 compounds, 0.3% hits; AID 504326; in the data active means activation above about 18%
MOR-DOR inv ag – inverse agonist of human OPRM1-OPRD1 heterodimerization; P35372+P41143; cell-based MOR-DOR heterodimer luminescence, inverse agonism; inhibition, % at 9.3 µM; 340,000 compounds, 0.21% hits; in the data active means inhibition above about 22%, passing the limit was not always enough
m5-HT2A agonist – mouse HTR2A agonism via beta-arrestin recruitment. P35363. CHO-K1 mHTR2A beta-arrestin complementation, luminescence; percent of 30 µM serotonin response. activation, % at 7.6 µM. 360,000 compounds, 0.66% hits. AID 624169;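 active means activation above a run cutoff, the mean activation of all tested compounds plus 3 SD, cut at about 14% in these data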
Target sequence (P35363 whole entry, looked up): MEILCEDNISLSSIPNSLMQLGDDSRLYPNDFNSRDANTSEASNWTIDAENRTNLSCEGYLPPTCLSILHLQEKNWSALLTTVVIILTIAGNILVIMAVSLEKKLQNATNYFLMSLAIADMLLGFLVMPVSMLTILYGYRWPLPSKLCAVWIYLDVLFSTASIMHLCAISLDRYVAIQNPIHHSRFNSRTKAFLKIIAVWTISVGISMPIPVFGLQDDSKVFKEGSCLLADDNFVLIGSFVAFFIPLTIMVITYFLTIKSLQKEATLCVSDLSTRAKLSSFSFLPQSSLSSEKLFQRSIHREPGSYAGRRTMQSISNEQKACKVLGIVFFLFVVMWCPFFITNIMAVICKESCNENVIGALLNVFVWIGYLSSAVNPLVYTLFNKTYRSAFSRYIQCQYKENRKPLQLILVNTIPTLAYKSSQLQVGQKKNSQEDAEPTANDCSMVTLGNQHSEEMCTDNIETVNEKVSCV
HTR5A ag – HTR5A agonism, opioid heterodimer counter-screen; 340,000 compounds, 0.61% hits; P47898; activation, % at 9.3 µM; HTR5A agonist assay, luminescence, cell-based; in the data active means activation mostly above about 9.5%, no sharp cut-off; inactive means mostly below about 7.6%
OPRM1 ag – OPRM1 agonism in mouse HTR2A counterscreen; shares compounds with m5-HT2A agonist; U2OS OPRM1 beta-arrestin PathHunter, luminescence; DMSO 0%, DAMGO 9.3 µM 100%; 2,300 compounds, 5.3% hits; activation, % at 9.3 µM;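 active means mean activation above the mean of DMSO-only wells plus 3 SD, cut at about 0.5% in these data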
m5-HT2A ag conf – mouse HTR2A agonism confirmed. shares compounds with m5-HT2A agonist. CHO-K1 PathHunter beta-arrestin recruitment, luminescence; DMSO 0%, 30 µM serotonin 100%. activation, % at 7.6 µM. 2,300 compounds, 19% hits. AID 624381;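 active means mean activation across triplicates above the hit threshold derived in the original primary screen, cut at about 15% in these data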
Hits are given with their value; n = inactive; x = no result given.

SMILES	HTR5A inv ctr	OPRM1-OPRD1 ag	MOR-DOR inv ag	m5-HT2A agonist	HTR5A ag	OPRM1 ag	m5-HT2A ag conf
CCOC(=O)c1ccc(NC(=O)c2sc3nc(N4CCOCC4)c4c(c3c2N)CCCC4)cc1	n	n	n	17.5	n	n	n
OC(COCc1ccc(Cl)cc1)CN1CCN(c2ccccn2)CC1 (stereo not drawn)	n	n	n	18	n	n	99
CC1=C(C(=O)OCc2ccccc2)C(c2ccccc2Br)NC(=O)N1 (stereo not drawn)	n	n	n	29	n	n	23
N#C/C(=C(/O)CCl)c1nc(-c2ccccc2)cs1	n	n	n	n	n	x	x
CCN(CC)CCCNC(=O)/C=C/C(=O)O	n	n	n	n	n	x	x
C=CCSc1nnc(NC(=O)c2cccc(S(=O)(=O)N(C)c3ccccc3)c2)s1	n	n	n	n	n	x	x
COc1cc2c(cc1OC)[C@H](C)N(C(=O)NCc1ccccc1)CC2	n	n	n	n	n	x	x
NC(=O)c1cccc(-c2ccnc3c2CC(C(=O)NCc2cccc(Cl)c2)O3)c1 (stereo not drawn)	x	x	x	n	x	x	x
C=C(C)c1cccc(C(C)(C)NC(=O)Nn2cnnc2)c1	n	n	n	16	n	n	16
O=C(/C=C/c1ccccc1)c1ccc2c(c1)OCCCCO2	n	n	n	n	n	x	x
COC(=O)c1ccccc1NC(=O)N1CCN(S(=O)(=O)c2ccc(Cl)cc2)CC1	n	n	n	16.6	n	n	n
CC(C)Cn1c(SCC(=O)NCCCN2CCCC2=O)nc2ccccc21	n	n	n	15.9	n	n	n
NC(=O)C1(NC(=O)[C@@H]2CC3(CC(c4cccc(NC(=O)[C@@H]5CCC(=O)N5)c4)=NO3)CN2C(=O)Cc2ccc(C(F)(F)F)cc2)CC1 (stereo partly drawn)	n	n	n	20	n	n	n
COc1cc(/C=C(/C#N)C(=O)Nc2ccc(C)cc2)ccc1Oc1nc(Cl)ncc1F	n	n	n	n	n	x	x
COc1cc(OC)c2c(-c3ccccc3)cc(=O)oc2c1C(CCN1CCN(c2ccccc2)CC1)c1ccc(N(C)C)cc1 (stereo not drawn)	n	n	n	17	n	n	22
CSc1ccccc1OCc1cc(C(=O)N2CCCC(C)C2)no1 (stereo not drawn)	n	n	n	n	n	x	x
Cc1cc(-c2onc(C)c2C(=O)Oc2ccc(Cl)cc2)no1	n	n	n	18.9	n	n	n
Oc1ccc(C(c2nnnn2CCc2ccccc2)N2CCN(c3nc4ccccc4s3)CC2)cc1 (stereo not drawn)	n	n	n	22	n	n	n
CCOC(=O)C1(Cc2ccccc2)CCN(Cc2cn(CC(=O)OC)c3ccccc23)CC1	n	n	n	n	n	x	x
Cc1ccc(-c2cc(-c3ccco3)c3c(N)c(C(=O)NN)oc3n2)cc1	n	n	n	15	n	n	n
C#CCOC(=O)CCCC(=O)Nc1ccccc1OC	n	n	n	18	n	n	n
COc1ccc(S(=O)(=O)N2CC(=O)Nc3ccccc32)cc1Cl	n	n	n	n	n	x	x
CC(C)CN(C(=O)CSc1nncn1-c1ccccc1)c1c(N)n(CC(C)C)c(=O)[nH]c1=O	n	n	n	16	n	n	n
O=C(CN1CCN(c2ccccn2)CC1)Nc1cccc(S(=O)(=O)N2CCCC2)c1	n	n	n	19	n	n	69
Cc1ccc(-n2c(-c3ccccc3)c[nH]c2=S)cc1	n	n	n	n	n	x	x
SMILES	HTR5A inv ctr	OPRM1-OPRD1 ag	MOR-DOR inv ag	m5-HT2A agonist	HTR5A ag	OPRM1 ag	m5-HT2A ag conf
Oc1ccccc1/C=N/n1c2ccccc2c2ccccc21	n	n	n	15.8	n	n	n
C[C@]12c3[nH]c4ccc(Cl)cc4c3CCN1C(=O)[C@@H](CC(=O)NCCC1=CCCCC1)C[C@@H]2C(=O)N1CCOCC1	n	n	n	23	n	n	n
COc1ccc(CCN2C(=O)CCC3=C2CCCC3=O)cc1OC	x	x	x	n	x	x	x
CC(C)NC(=O)C1CCN(C2CCN(C(=O)c3ccc4cccc(F)c4n3)CC2)CC1	n	n	n	n	n	x	x
Cc1c(C2(O)CCCCC2)[nH]c2cc(C(F)(F)F)ccc12	n	n	n	19	n	1.0	n
Cc1ccc(NC(=O)CN2C(=O)N/C(=C/c3ccc(N4CCOCC4)cc3)C2=O)cc1	n	n	n	n	n	x	x
COC(=O)C[C@H]1CC[C@@H](NC(=O)C2CC2)[C@@H](CO)O1	x	x	x	17.8	x	n	n
Cc1cc(N2CCN(c3nc4ccccc4s3)CC2)n2ncnc2n1	n	n	n	22	n	n	n
CC(C)c1nnc(NC(=O)Cc2ccc(Br)cc2)s1	n	n	n	n	n	x	x
O=C1N/C(=N/O)S/C1=C\c1ccccc1-n1cccn1	n	n	n	16	n	n	n
Cc1nn(C)c(Cl)c1CN1CCN(C2CCCC2)C(CCO)C1 (stereo not drawn)	n	n	n	24	n	n	n
CN(C)CCNc1ncnc2c1ncn2[C@H]1CN(Cc2ccco2)C[C@@H](CO)O1	x	x	x	n	x	x	x
COc1cc(C(c2nnnn2C(C)(C)C)N2CCN(c3nc4ccccc4s3)CC2)ccc1O (stereo not drawn)	n	n	n	29	n	n	n
COc1ccc(CNc2nc3nc(C)cc(C)n3n2)cc1OC	n	n	n	n	n	x	x
Cc1cccc(CN2CCN(C3CN(Cc4ccc(F)cc4)S(=O)(=O)C3)CC2)c1 (stereo not drawn)	x	x	x	18	x	n	n
CCCN(CCC)CC(=O)NCC1(c2ccccc2)CCOCC1	n	n	n	17.5	n	0.5	n
O=C(CN1CCN(c2ccccn2)CC1)Nc1ccc(Oc2ccccc2)cc1	n	n	n	33	n	n	92
COc1cc(CCCN2C(N)=NC[C@@H]2Cc2ccccc2)cc(OC)c1OC	n	n	n	15.6	n	n	n
COc1ccccc1N1CCN(C(=O)CSc2nc3ccccc3[nH]2)CC1	n	n	n	15	n	n	n
Cc1ccc(C(=O)NNC(=O)Cn2ccc(C(F)(F)F)n2)o1	n	n	n	16	n	n	n
CC[C@]12c3[nH]c4cc(-c5ccco5)ccc4c3CCN1C(=O)[C@@H](CC(=O)NCC13CC4CC(CC(C4)C1)C3)C[C@@H]2C(=O)N1CCN(C(=O)C2CC2)CC1	n	n	n	n	n	x	x

Screening results as filed in PubChem.
